# Bioassay records as filed in PubChem BioAssay.
# APOBEC3G inh: blocks human APOBEC3G single-stranded DNA deamination | inhibition, % at 20 µM | AID 493012 | recombinant A3G, ssDNA deamination FAM/TAMRA fluorescence | 0.28% of 330,000 active;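 active means inhibition of at least 40% at 20 µM, with no more than 30% in the related APOBEC3A deaminase screen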;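 further: plate controls were DMSO wells with A3G for no effect and wells lacking A3G enzyme for full effect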
# MIN6 prolif-1: inducers of beta-cell replication in MIN6 cells; proliferation, % at 10 µM; AID 2380; 0.29% of 330,000 active; MIN6 cells proliferation, ATPlite luminescence, 48 h; cells starved in 0.2% serum; 100% = growth in 10% serum;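 active means compounds whose signal lies at least 3.5 SD above the mean of all wells on their plate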;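 further: 0% = DMSO-treated cells in low-serum medium and 100% = 10% serum control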
# NRP1-CendR mod: NRP-1/CendR interaction modulation; O14786; FAM-RPARPAR peptide binding to NRP-1, fluorescence polarization; inhibition, % at 25 µM; 0.85% of 360,000 active; AID 602438;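 active means inhibition or corrected inhibition above about 18%, plus a signal ratio from 0.5 to 1.5, limit read from the data, passing the limit was not always enough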
# A3A deaminase: inhibitors of human APOBEC3A DNA deaminase; 0.41% of 330,000 active; P31941; inhibition, % at 20 µM; recombinant A3A, FAM/TAMRA ssDNA deamination fluorescence;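 active means at least 40% inhibition at 20 µM here, with at most 30% in a related deaminase screen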;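 further: plate controls were A3A with DMSO for no effect and wells lacking A3A enzyme for full effect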
# VLA-4 inh: inhibition in a human VLA-4 binding assay. inhibition, % (about 7 µM as worked out from the volumes in the protocol). AID 2557. P13612. 0.2% of 330,000 active. VLA-4 expressing cells, ligand binding flow cytometry; in the data active means inhibition above about 50%
# MIN6 prolif-2: confirmation of inducers of beta-cell replication in MIN6 cells; shares compounds with MIN6 prolif-1; MIN6 beta-cell proliferation, ATPlite luminescence, 48 h; cells kept in 0.2% serum; scaled between 0.2% and 10% serum; proliferation increase, % at 50 µM; 920 tested, under 10 active;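 active means proliferation increase above 40% at any of the four tested concentrations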
# The depositor's hits bear a star; . = no result given. Sampled rows, rich in hits. Any-hit rate of the full collection: about 1.8%.
SMILES,APOBEC3G inh,MIN6 prolif-1,NRP1-CendR mod,A3A deaminase,VLA-4 inh,MIN6 prolif-2
O=C(COC(=O)/C=C/c1cccc(C(F)(F)F)c1)NCc1cccs1,7,-7,0,-1,-2,.
COc1ccccc1N1CCN(C(=O)CN(C)S(=O)(=O)c2ccc3c(c2)c(=O)n(C)c(=O)n3C)CC1,-8,6.9*,-19,-3,-2,-1
CC(=O)NC12CC3CC(C1)CC(C(=O)N(C)CC(=O)Nc1cccc(F)c1)(C3)C2,-10,5,9,-1,3,.
CC1CCN(C(=O)CCc2ccc(S(=O)(=O)NC(C)(C)C)cc2)CC1,-9,7.5*,5,-5,-2,-2
CCCCc1nnc(NC(=O)Cc2ccc(S(=O)(=O)N3CCOCC3)s2)s1,0,-6,-61,21,-40,.
Cc1ccc(F)cc1NC(=O)Nc1cc(C(C)(C)C)nn1C,-6,6.9*,-14,-4,10,-3
CCCC(=O)Nc1nc2ccc(OCC)cc2s1,-8,-2,4,0,5,.
O=C(COC(=O)/C=C/c1cccc(Br)c1)NC1CCCCCC1,-3,2,-1,-2,3,.
CCOC(=O)C1(Cc2ccccc2C)CCCN(C(=O)CCn2nccc2C)C1 (centres undefined),-3,11*,8,-2,-4,-4
CCOC(=O)c1c(O)c(O)c(C(=O)OCC)n1-c1ccccc1,6,0,-4,-1,0,.
COCCOC(=O)c1c(C)oc2ccc(NS(=O)(=O)c3ccc(C)cc3)cc12,11,-2,10,9,3,.
CC(=O)Nc1n[nH]c(S(=O)(=O)Cc2ccc(Cl)cc2Cl)n1,-7,8.0*,5,23,0,1
CCOC(=O)c1c(C)[nH]c(C(=O)OCC(=O)c2ccccc2)c1C,-6,-6,0,-1,1,.
COc1ccc(N(Cc2cc(=O)[nH]c3ccccc23)C(=O)C(C)C)cc1,-10,-3,-8,-2,13,.
Cn1c(=N)c(S(=O)(=O)c2ccc(F)cc2)cc2c(=O)n3ccccc3nc21,0,2,1,0,3,.
COc1cc(O)c2c(=O)c(-c3ccc(O[C@@H]4O[C@H](CO)[C@@H](O)[C@H](O)[C@H]4O)cc3)coc2c1,-5,-3,-2,-1,7,.
CCOc1ccc(Nc2nc(C)cc(C)c2C#N)cc1,-7,6.3*,-14,-4,2,2
CCCCCOC(=O)CC(C(=O)OCCCCC)N1CCCCC1 (centres undefined),-1,4,-2,-6,20,.
Cn1c2ccccc2n2c(=O)c(Cl)c(-c3ccccc3)c(C#N)c12,-2,7.9*,3,1,23,-4
COC(=O)c1ccc(OC)c(OC2CCCC2)c1,-7,6.6*,5,3,-1,3
COc1cc2c(cc1OC)C(Nn1cnnc1)=NC1(CCCC1)C2,-9,5.2*,-4,-4,5,1
CCCNC(=O)CS(=O)(=O)Cc1nc(-c2cccc(OC)c2)oc1C,-4,1,-12,-2,-4,.
Nc1c(Br)cc(Br)c2c1C(=O)c1c(cccc1S(=O)(=O)O)C2=O,.,.,-1,.,.,.
O=C(COC(=O)CCC(=O)c1ccc(F)cc1)NCCc1ccccc1,-4,-4,1,-3,13,.
CCNC(=S)Nc1cc(C)ccn1,-2,0.0*,2,-2,-8,2
SMILES,APOBEC3G inh,MIN6 prolif-1,NRP1-CendR mod,A3A deaminase,VLA-4 inh,MIN6 prolif-2
OCC[C@H]1C[C@@H](O)[C@H](O)[C@@]2(CCCc3ccccc3O2)O1,-3,3,-10,1,.,.
O=C(NC1CCCC1)C1CCN(S(=O)(=O)c2ccccc2)CC1,-8,-1,-5,-2,-4,.
COC(=O)C1=C(C)N(Cc2ccccc2)C(=NCc2cccc(Cl)c2)N[C@H]1c1ccccc1,7,-6,-6,37,19,.
CC(=O)CCc1ccc(OCCCOc2cccc3cccnc23)cc1,-8,5.7*,-10,-2,10,-6
COc1cc2nc(Cl)nc(N3CCCCC3)c2cc1OC,-3,7.6*,14,3,15,-3
COC(=O)c1cc(S(=O)(=O)N2CCN(Cc3ccccc3)CC2)cn1C,4,0,-10,4,30,.
O=c1cc(-c2ccc(O)cc2)oc2cc(O)c(C3OC(CO)C(O)C(O)C3O)c(O)c12 (centres undefined),-2,9.0*,-10,-1,1,-1
Nc1ncnc(N2CCc3ccccc32)c1[N+](=O)[O-],3,20*,-11,-1,10,9
COc1ccc(-c2oc3cc(O)c(OC)c(O)c3c(=O)c2OC)cc1O,.,.,-16,.,.,.
Cc1[nH]c2ccccc2c1/C=N/Nc1nc(Nc2ccccc2)nc(N2CCOCC2)n1,-7,-5,7,-3,6,.
O=C(CNC(=O)c1ccccc1Cl)Nc1ccc(F)cc1,-7,7.0*,0,-4,11,-1
Cc1ccc(S(=O)(=O)NC2=NCN(CCOC(=O)c3ccc([N+](=O)[O-])cc3)CN2)cc1,-1,8.4*,5,3,25,0
Cc1ccc(/C=N/NC(=O)CSc2nc3ccccc3s2)o1,2,0.0*,2,6,0,2
CC(C)Cc1nc2n[nH]c(N)c2c2c1CCC2,1,0.0*,-5,3,6,2
COc1ccc(-n2c(C)c(C(C)=O)c3cc(OC(C)=O)ccc32)cc1,-5,5.3*,-8,-4,6,-5
O=C(NCCCn1ccnc1)/C(=C\c1cccs1)NC(=O)c1ccccc1,-5,6.7*,4,-2,-3,2
O=C(NNC(=O)c1csc(-c2cccs2)n1)c1ccc(Cl)cc1,.,.,-11,.,.,.
COc1ccccc1[N+](=O)[O-],-9,0,1,-2,20,.
CC12CCCCN1CCCc1c2[nH]c2ccccc12 (centres undefined),0,5.5*,-6,-2,-18,-6
CCCCn1c(-c2nonc2N)nc2ccccc21,0,8.1*,5,0,-8,-4
O=C(c1cc2ccccc2o1)N1CCN(c2ncccn2)CC1,-5,-3,-12,-2,4,.
Cn1c(O)c(N=NC(=O)CNC(=O)c2ccccc2)c2ccccc21,0,0.0*,0,0,-1,0
O=C(NC1CCCCC1)C1CCC(=O)N(C2CC2)C1 (centres undefined),-2,11*,-21,-3,-6,-1
O=C(Cc1ccccc1)Nc1ccccc1N1CCOCC1,-5,-1,-2,-4,36,.
